Assay results from the supplement of paper PMC3545927.
This is one part of the list. No count for the full screen is at hand.

Biological target: furin, P09958
Assay: furin cleavage Z-score vs untreated control; higher = more cleavage, active = 3.5 or more, inactive = 1 or less, 8 variable residues between constant flanks
Procedure, shortened: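 Magnetic beads held 8-mer peptides by the N-terminus, each fused to a cDNA oligonucleotide, and purified furin was added for 7.5, 15 or 30 min. Released DNA was sequenced after PCR adapter tagging. The cleavage Z-score is the log count relative to furin-free reactions, lowess-adjusted and divided by median absolute deviation.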
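Further: purified furin at 1:10 enzyme:substrate in 50 mM HEPES pH 7.5.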

Chain of furin, P09958 (P09958 whole entry): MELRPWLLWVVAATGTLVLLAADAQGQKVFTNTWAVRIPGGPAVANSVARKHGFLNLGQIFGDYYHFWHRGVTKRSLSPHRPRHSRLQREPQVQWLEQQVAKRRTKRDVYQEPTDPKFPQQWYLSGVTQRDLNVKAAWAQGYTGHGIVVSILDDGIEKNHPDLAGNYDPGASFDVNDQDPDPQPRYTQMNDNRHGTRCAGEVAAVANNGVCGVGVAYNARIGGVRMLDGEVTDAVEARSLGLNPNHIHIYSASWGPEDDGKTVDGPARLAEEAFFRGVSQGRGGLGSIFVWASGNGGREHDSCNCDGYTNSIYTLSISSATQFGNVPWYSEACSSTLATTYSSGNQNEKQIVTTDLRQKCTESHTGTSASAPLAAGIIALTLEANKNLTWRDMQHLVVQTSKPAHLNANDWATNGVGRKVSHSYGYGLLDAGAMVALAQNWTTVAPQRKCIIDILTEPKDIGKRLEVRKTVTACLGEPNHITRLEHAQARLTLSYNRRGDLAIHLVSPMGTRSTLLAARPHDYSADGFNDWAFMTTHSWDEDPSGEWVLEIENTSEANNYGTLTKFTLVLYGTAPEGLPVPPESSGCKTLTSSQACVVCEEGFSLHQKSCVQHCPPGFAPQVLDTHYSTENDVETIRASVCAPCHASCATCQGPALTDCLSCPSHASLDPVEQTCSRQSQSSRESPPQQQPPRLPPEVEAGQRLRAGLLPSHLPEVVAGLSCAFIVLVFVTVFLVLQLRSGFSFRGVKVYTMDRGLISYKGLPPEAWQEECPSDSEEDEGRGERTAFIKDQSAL

Sequence | furin cleavage Z-score (7.5 min) | furin cleavage Z-score (15 min) | furin cleavage Z-score (30 min)
CATTPCSGSSAGNASASA [HC1937] | -1.48 (inactive) | -0.199 (inactive) | -0.0714 (inactive)
CAMALTLSPYAGNASASA [HC574] | -0.719 (inactive) | -0.267 (inactive) | 0.328 (inactive)
CAGVEHRLEAAGNASASA [HC478] | -0.376 (inactive) | -1.52 (inactive) | -2.05 (inactive)
CALPARDKRAAGNASASA [FS-1026] | 9.51 (active) | 8.58 (active) | 8.12 (active)
CALPNREDRAAGNASASA [FS-54] | 0.255 (inactive) | -1.19 (inactive) | -1.7 (inactive)
CASDIRTEEAAGNASASA [HC1486] | 0.515 (inactive) | -1.04 (inactive) | -1.3 (inactive)
CASPIRTPRAAGNASASA [FS-1083] | 4.85 (active) | 4.51 (active) | 4.42 (active)
CAIPSGFRRSAGNASASA [FS-339] | -0.371 (inactive) | -1.96 (inactive) | -0.569 (inactive)
CASRDRFRRSAGNASASA [FS-1282] | 13 (active) | 12.2 (active) | 9.49 (active)
CASRSLSRRSAGNASASA [FS-1088] | 8.82 (active) | 10.1 (active) | 7.4 (active)
CALRMFERRSAGNASASA [FS-1367] | 0.304 (inactive) | -0.351 (inactive) | 0.543 (inactive)
CADMMEECSQAGNASASA [HC1806] | -0.946 (inactive) | -0.28 (inactive) | -0.569 (inactive)
CAAKVLVVLLAGNASASA [HC345] | -0.548 (inactive) | -0.603 (inactive) | 0.816 (inactive)
CANEKRQRRQAGNASASA [FS-552] | 8.64 (active) | 9.03 (active) | 8.4 (active)
CAAKSRQRRQAGNASASA [FS-1583] | 9.65 (active) | 11 (active) | 7.11 (active)
CAAKSRQMRSAGNASASA [FS-321] | 12.3 (active) | 12.5 (active) | 8.77 (active)
CATHMRQMRSAGNASASA [FS-304] | 5.44 (active) | 7.85 (active) | 7.29 (active)
CAQALPVWARAGNASASA [HC1302] | -0.162 (inactive) | 0.223 (inactive) | -0.716 (inactive)
CAATRDGKLPAGNASASA [HC284] | 0.288 (inactive) | -1.04 (inactive) | 0.353 (inactive)
CATMRIVGPRAGNASASA [HC1182] | 0.31 (inactive) | 1.38 | 0.463 (inactive)
CATTRCSGSWAGNASASA [HC1873] | -2.28 (inactive) | -0.493 (inactive) | -0.341 (inactive)
CAGCIITSLTAGNASASA [HC681] | -0.591 (inactive) | -0.913 (inactive) | -0.483 (inactive)
CAHEMEECSQAGNASASA [HC1795] | 0.638 (inactive) | -0.825 (inactive) | 0.0903 (inactive)
CAGALRPRRGAGNASASA [FS-421] | 1.31 | 0.929 (inactive) | 0.673 (inactive)
CAASSRPRRGAGNASASA [FS-10] | 5.57 (active) | 4.59 (active) | 4.78 (active)
CAKNSRKLRGAGNASASA [FS-258] | 0.0851 (inactive) | 1.03 | 2.96
CAPIIRKSRGAGNASASA [FS-1472] | 10 (active) | 10.9 (active) | 7.97 (active)
CAEPPRPRRGAGNASASA [FS-992] | -0.496 (inactive) | -0.299 (inactive) | 0.0496 (inactive)
CALIAFASRGAGNASASA [HC1120] | 0.403 (inactive) | -0.694 (inactive) | 0.0807 (inactive)
CAPGRRPRRGAGNASASA [FS-68] | 10.4 (active) | 9.49 (active) | 8.86 (active)
